Shown are actives, neighbours in structure and some others; about 3.6% of the full set was active somewhere.
pS6 MEF inh = mTORC1 pathway inhibition measured by phospho-rpS6. Potency, µM (highest dose often 38.3 µM), inactives show at the top dose activity change, negative = inhibition, actives largely listed as inhibitors. AID 493208. Tsc2-/- p53-/- MEF, phospho-rpS6 immunofluorescence/PI, 24 h. 44,000 compounds, 0.78% hits;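 also: plate controls were DMSO for no effect and rapamycin for full effect; nearly all actives have a fitted effect of over 50% in size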
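Cell-based qHTS: Tsc2-/- p53-/- MEF, 24 h cpd, 37 °C; fix/perm, anti-phospho-S6 Alexa-488 + PI; Acumen 488 nm scan; pS6/PI ratio, % positive cells; rapamycin 7.5 nM = inhibition ref; PI count = viability.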
S16 F2sN tox = toxic to S16 Pmp22-F2sN Schwann cells; 43,000 compounds, 0.48% hits; AID 1508642; Potency, µM (highest dose often 57.5 µM), without a hit: at the top dose activity change, negative = cytotoxicity, usual class: cytotoxic; S16 Pmp22-F2sN Schwann cells viability, CellTiter-Glo, 24 h; also: % is scaled to controls: 0 for no effect and ±100 for the full control effect; nearly all actives have a fitted effect of over 65% in size
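CellTiter-Glo counter-screen, qHTS, 1536-well. Cells: S16(c9) Pmp22-F2sN, 500-1,000/well in DMEM + 10% FBS. Cpd 23 nL pin transfer, 24 h, 37C/5% CO2. Read: luminescence, CCD imager.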
SKOV3 invasion = inhibitors of ovarian cancer cell adhesion and invasion in omental model; SKOV3ip1-GFP adhesion/invasion on 3D omental model, fluorescence; 46,000 compounds, 0.1% hits; AID 1963576; Potency, µM (doses to about 45.8 µM), without a hit: at the top dose activity change, negative = inhibition, usual class: inhibitors;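 also: plate controls were DMSO wells for no effect and tomatine positive control wells for full effect; nearly all actives have a fitted effect of over 65% in size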
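Primary human omental fibroblast/mesothelial 3D culture pre-formed 48 h. SKOV3ip1-GFP cells added with compounds (0.36-46 umol/L), incubated 2 h RT/16 h 37 C, fixed; GFP cells quantified at 488/509 nm.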
HTT-AS promoter = activates huntingtin-antisense promoter activity. 48,000 compounds, 0.24% hits. Potency, µM (doses to about 57.5 µM), for inactives: at the top dose activity change, positive = activation, actives largely listed as activators. HEK293 HTT-AS promoter firefly luciferase reporter, 24 h; response scale: percent change from vehicle, -100% = no light; also: nearly all actives have a fitted effect of over 55% in size
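Firefly luciferase signal from promoter-reporter HEK293 cells was scaled between vehicle (0%) and zero RLU (-100%). Compounds were tested at final concentrations of up to 57.5 uM over 24 h at 37 degrees C. PTC124 at 50 uM final served as control inhibitor.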
HTT promoter inh = inhibitors of huntingtin promoter activity | HEK293 HTT promoter firefly luciferase reporter, 24 h | Potency, µM (titrated, usually from 57.5 µM), for inactives: at the top dose activity change, negative = inhibition, actives largely listed as inhibitors | 48,000 compounds, 0.93% hits | AID 1508623; also: nearly all actives have a fitted effect of over 50% in size
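Quantitative HTS used concentration series of up to 57.5 uM final on HEK293 luciferase reporter cells, 24 h at 37 degrees C. Readout was Dual-Glo firefly luminescence.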
PMP22 txn = modulators of PMP22 gene transcription in S16 Schwann cells | S16 Pmp22-F2sN Schwann cells (luciferase reporters placed in the Pmp22 gene), FLuc/NLuc coincidence luminescence, 24 h | Potency, µM (highest dose often 57.5 µM), without a hit: at the highest dose activity change, negative = inhibition, hits mostly inhibitors | 43,000 compounds, 2% hits | AID 1508649; active = clear falling dose curves in both reporters; inconclusive = both reporters move, but less clearly or upward; inactive = either reporter flat; the % is the NLuc reporter signal; also: % is scaled to controls: 0 for no effect and ±100 for the full control effect
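Transcriptional readout in edited S16(c9) cells: two luciferases reported from the Pmp22 locus, measured in turn after 24 h compound incubation.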
Starred values were filed as active, the others as inactive; i = inactive; ? = inconclusive; . = not tested or not shown. Unless noted, calls follow the shape of the dose curve; as a rule, active = well fitted curve in the direction sought with a large enough effect; inconclusive = small, poorly fitted or top-dose-only effect, or another doubt; inactive = no such curve, though single readings can be large; an effect the other way counts as inactive or inconclusive. Potency is read from the fitted curve at half-maximal effect.

SMILES	pS6 MEF inh	S16 F2sN tox	SKOV3 invasion	HTT-AS promoter	HTT promoter inh	PMP22 txn
CCc1ccc(NC(=O)C(CC)n2c(=O)c(-c3ccccc3NC(C)=O)nc3ccccc32)cc1 (configuration not stated)	-10%	1%	?	-35%	14µM*	?
COc1cccc(NC(=O)CSc2nnc(-c3cccs3)o2)c1	-22%	9%	-22%	?	71%	12%
CCCCc1nn2c(=O)cc(COC(=O)c3cccc(NC(=O)CCc4ccccc4)c3)nc2s1	1%	-2%	-12%	0.25µM*	72%	?
NC(=O)c1nn2c(C(F)(F)F)cc(-c3ccc(Br)cc3)nc2c1Cl	-2%	28µM*	-3%	-29%	-32%	-19%
Cc1ccc(NC(=O)Cc2ccc(-n3c(C)nc4cccnc43)cc2)c(Cl)c1	-11%	-27%	9%	-41%	8.9µM*	?
Cc1oc2ccc(O)c(CN3CCCC(C)C3)c2c1C(=O)Nc1ccccc1 (configuration not stated)	15µM*	-3%	3%	-18%	-10%	-19%
COc1ccc(-c2noc(N3CCC(C(=O)Nc4cccc(C)c4C)CC3)n2)cc1	-3%	-4%	i	-59%	2.8µM*	?
COc1cc2nc(SCC(=O)Nc3cccc(C)c3)n3nc(-c4ccccc4)nc3c2cc1OC	-18%	5%	i	-11%	-1%	8%
NC(=O)c1c(OCc2c(F)cc(Br)cc2F)nsc1NC(=O)NCCCCN1CCCC1	.	.	5%	-23%	-20%	.
COc1ccc(-c2ccc(CCC(=O)O)n2-c2ccccc2O)cc1	13µM*	4%	-10%	19%	22%	-54%
CC(C)COc1ccc(C(=O)NCC2(N3CCN(C)CC3)CCCCC2)cc1	16µM*	?	?	-16%	-10%	?
O=C(CCS(=O)(=O)c1ccccc1)N(Cc1cccnc1)c1nc2ccc(Cl)cc2s1	0%	?	6%	2%	0%	?
COc1ccc(C(C)=O)cc1CSc1nc(NCc2ccccc2)c2ccccc2n1	-8%	-8%	i	-37%	?	?
Cc1ccc(C(=O)Nc2cccc3cccnc23)cc1Cl	-1%	4%	11%	8.9µM*	58%	17%
O=C(Nc1ccc2oc(-c3cc(Br)ccc3Cl)nc2c1)c1cc2ccccc2o1	4.1µM*	?	?	-43%	?	?
COc1ccc2c(c1)CC[C@@H](CN(C)CC(=O)O)[C@H]2c1ccccc1	.	.	4%	-40%	?	.
Cc1ccc(CNC(=O)c2nc(SCc3ccccc3F)ncc2Cl)cc1	3%	17%	9%	-20%	-21%	-5%
O=C(Nc1nnc(-c2ccco2)o1)c1cc(-c2ccccc2)nc2ccccc12	.	.	-1%	-11%	-10%	.
Cc1ccc2nc(-c3ccc(Cl)s3)c(Nc3ccc4c(c3)OCCO4)n2c1	7%	4%	i	4.5µM*	41%	-16%
COc1ccc(Br)cc1C(=O)Nc1nc2ccc(F)cc2s1	6%	-4%	i	1.8µM*	100%	-10%
CCOc1ccccc1CC1C(=O)Nc2ccc(Br)cc21 (configuration not stated)	?	?	?	-61%	18µM*	?
CN[C@@H]1C[C@H]2O[C@@](C)([C@H]1OC)n1c3ccccc3c3c4c(c5c6ccccc6n2c5c31)C(=O)N[C@H]4O	.	.	-19%	-56%	?	.
Cc1c(O)cccc1C(=O)N[C@@H](CSc1ccccc1)[C@H](O)CN1C[C@H]2CCCC[C@@H]2C[C@@H]1C(=O)NC(C)(C)C	.	.	2%	-44%	?	.
Cc1cc(N2CCN(C)CC2)nc2ccc(NC(=O)c3ccc(C(C)(C)C)cc3)cc12	5.8µM*	?	?	-18%	?	?
O=C1CC2(CCCC2)CC(=O)N1	.	.	.	0%	12%	.
SMILES	pS6 MEF inh	S16 F2sN tox	SKOV3 invasion	HTT-AS promoter	HTT promoter inh	PMP22 txn
Cc1ccc(NC(=O)CSc2nccn2Cc2ccco2)cc1Cl	3%	-14%	-2%	13µM*	30%	?
Oc1ccc(OCc2ccccc2)cc1	.	.	4%	?	11%	.
COc1cc2c(cc1NC(=O)C(C)Oc1ccccc1)oc1ccccc12 (configuration not stated)	-18%	-16%	11%	4µM*	32%	35%
CCc1ccc(NC(=O)c2ccc(F)c(S(=O)(=O)N3CCC4(CC3)OCCO4)c2)cc1	-12%	-17%	16%	-25%	16µM*	?
CCN1CCN(c2cc(C)c3cc(NC(=O)c4cc(OC)c(OC)c(OC)c4)ccc3n2)CC1	?	-19%	-2%	-13%	14%	-2%
CSc1nc2c(sc3ccccc32)c(=O)n1Cc1ccc(C)cc1	-1%	-12%	?	-2%	-3%	?
Cc1cc(S(=O)(=O)Nc2ccc3[nH]c(=O)sc3c2)ccc1F	0%	-12%	i	-28%	?	-6%
Cc1ccc(-n2ncc(C(=O)NCCCN3CCc4ccccc4C3)c2C2CCN(C(=O)OC(C)(C)C)CC2)c(C)c1	9.3µM*	?	-3%	-22%	-14%	?
Cc1ccc(C(=O)Nc2ccc3c(c2)N(C)C(=O)c2ccccc2S3)cc1F	-19%	?	11%	-52%	13µM*	?
CC1(C)SCCN(S(=O)(=O)c2ccc(OCC#CCO)cc2)[C@@H]1C(=O)NO	.	.	-6%	-2%	2%	.
CC1(C)Cc2c(-c3ccccc3)c(-c3ccc(Cl)cc3)c(CC(=O)O)n2C1	.	.	-1%	-31%	-22%	.

Screens: PubChem, National Center for Advancing Translational Sciences (NCATS)
